Measured values: PubChem BioAssay (NCATS)
Records with an inconclusive call do not appear. Calls of active or inactive are those of the source. The call rests on the fitted dose curve; in most records, active means well fitted cell-killing curve with a large enough effect; inconclusive means small, poorly fitted or top-dose-only effect, or effect the other way; inactive means flat fitted curve, though single readings scatter.

Assays:
Assay in all cases: Primary qHTS to identify gynecologic anti-cancer compounds using libraries of approved drugs and bioactive compounds (AID 1345084); further: nearly all actives have a fitted effect of over 55% in size
CAOV3 = details: Gynecologic cancer cell panel viability, ATPlite luminescence, 48 h; series mostly up to 57.5 µM
How it was run: (§1)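 Five-point cytotoxicity, 48 h drug exposure at 37 C, 5% CO2, on cells seeded 16 h beforehand. ATP content read by ATPlite luminescence.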

CASKI = details: Gynecologic cancer cell panel viability, ATPlite luminescence, 48 h; series mostly up to 57.5 µM
How it was run: as §1

Es-2 = details: Gynecologic cancer cell panel viability, ATPlite luminescence, 48 h; series mostly up to 57.5 µM
How it was run: as §1

HeLa = details: Gynecologic cancer cell panel viability, ATPlite luminescence, 48 h; series mostly up to 57.5 µM
How it was run: as §1

Hek293T = details: Gynecologic cancer cell panel viability, ATPlite luminescence, 48 h, control line for the selectivity index; series mostly up to 57.5 µM
How it was run: as §1

JEG-3 = details: Gynecologic cancer cell panel viability, ATPlite luminescence, 48 h; series mostly up to 57.5 µM
How it was run: as §1

OV90 = details: Gynecologic cancer cell panel viability, ATPlite luminescence, 48 h; series mostly up to 57.5 µM
How it was run: as §1

PA-1 = details: Gynecologic cancer cell panel viability, ATPlite luminescence, 48 h; series mostly up to 57.5 µM
How it was run: as §1

SKOV3 = details: Gynecologic cancer cell panel viability, ATPlite luminescence, 48 h; series mostly up to 57.5 µM
How it was run: as §1

Tov-21-G = details: Gynecologic cancer cell panel viability, ATPlite luminescence, 48 h; series mostly up to 57.5 µM
How it was run: as §1
On the % scale 0 is the no-effect control and ±100 the full control effect.

CC(=O)OC1CC(O)C(C)(C)C2CC(OC(C)=O)C3(C)C(CCC4(C)C(c5ccoc5)C(=O)C5OC543)C12C (stereo not given)
inactive: Potency (CAOV3) | Potency (CASKI) | Potency (Es-2) | Potency (HeLa) | Potency (Hek293T) | Potency (JEG-3) | Potency (OV90) | Potency (PA-1) | Potency (SKOV3) | Potency (Tov-21-G)

CCc1[nH]c2ccc(OC)cc2c1CCN(C)C
inactive: Potency (CAOV3) | Potency (CASKI) | Potency (Es-2) | Potency (HeLa) | Potency (Hek293T) | Potency (JEG-3) | Potency (OV90) | Potency (PA-1) | Potency (SKOV3) | Potency (Tov-21-G)

CC(CCc1ccc(O)cc1)O[C@@H]1O[C@H](CO[C@H]2OC[C@](O)(CO)[C@H]2O)[C@@H](O)[C@H](O)[C@H]1O (stereo not given in full)
inactive: Potency (CAOV3) | Potency (CASKI) | Potency (Es-2) | Potency (HeLa) | Potency (Hek293T) | Potency (JEG-3) | Potency (OV90) | Potency (PA-1) | Potency (SKOV3) | Potency (Tov-21-G)

C/C=C(\C)C(=O)OC1C(C)OC(OC2C(C)OC(OC3CCC4(C)C(=CCC5C4CCC4(C)C(C(C)OC6OC(COC7OC(CO)C(O)C(O)C7O)C(O)C(O)C6O)CCC54O)C3)CC2OC)C(O)C1OC (stereo not given)
inactive: activity change, negative = cytotoxicity (CAOV3) 12.8% [at 11.6 µM] | activity change, negative = cytotoxicity (CASKI) 9.44% [at 11.6 µM] | activity change, negative = cytotoxicity (Es-2) 4.35% [at 11.6 µM] | activity change, negative = cytotoxicity (HeLa) 3.42% [at 11.6 µM] | activity change, negative = cytotoxicity (Hek293T) 8.11% [at 11.6 µM] | activity change, negative = cytotoxicity (JEG-3) -0.0196% [at 11.6 µM] | activity change, negative = cytotoxicity (OV90) -0.455% [at 11.6 µM] | activity change, negative = cytotoxicity (PA-1) 9.3% [at 11.6 µM] | activity change, negative = cytotoxicity (SKOV3) -10% [at 11.6 µM] | activity change, negative = cytotoxicity (Tov-21-G) 3.11% [at 11.6 µM]

CC(=O)OC12C(O)C(C)C3(O)C4C=C(C)C(=O)C4CC(CO)=CC3C1C2(C)C (stereo not given)
inactive: Potency (CAOV3) | Potency (CASKI) | Potency (Es-2) | Potency (HeLa) | Potency (Hek293T) | Potency (JEG-3) | Potency (OV90) | Potency (PA-1) | Potency (SKOV3) | Potency (Tov-21-G)

C=C(C)[C@H]1O[C@H]2CC[C@@]3(C)[C@@](O)(CC[C@H]4[C@@H]5OC(C)(C)[C@H]6C[C@@H]7C(=C)Cc8c(Cl)cc9[nH]c(c5c9c8[C@@]76O)[C@@]43C)[C@]23O[C@@H]3[C@H]1O
inactive: Potency (CAOV3) | Potency (CASKI) | Potency (Es-2) | Potency (HeLa) | Potency (Hek293T) | Potency (JEG-3) | Potency (OV90) | Potency (PA-1) | Potency (SKOV3) | Potency (Tov-21-G)

C[C@@]1(C(=O)O)CC[C@]2(C)CC[C@]3(C)C4=CC(=O)c5cc(O)c(O)cc5[C@]4(C)CC[C@@]3(C)[C@@H]2C1
inactive: Potency (CAOV3) | Potency (CASKI) | Potency (Es-2) | Potency (HeLa) | Potency (Hek293T) | Potency (JEG-3) | Potency (OV90) | Potency (PA-1) | Potency (SKOV3) | Potency (Tov-21-G)

C/C=C(\C)C(=O)O[C@H]1[C@H](OC(C)=O)[C@]2(CO)[C@H](O)[C@H](O)[C@]3(C)C(=CCC4[C@@]5(C)CC[C@H](O[C@@H]6O[C@H](C(=O)O)[C@@H](O)[C@H](O[C@@H]7OC[C@H](O)[C@H](O[C@@H]8OC[C@H](O)[C@H](O)[C@H]8O)[C@H]7O)[C@H]6O[C@@H]6O[C@H](CO)[C@@H](O)[C@H](O)[C@H]6O)C(C)(C)C5CC[C@]43C)[C@@H]2CC1(C)C (stereo not given in full)
inactive: activity change, negative = cytotoxicity (CAOV3) 0.059% [at 6.55 µM] | activity change, negative = cytotoxicity (CASKI) 13.6% [at 6.55 µM] | activity change, negative = cytotoxicity (Es-2) -0.471% [at 6.55 µM] | activity change, negative = cytotoxicity (HeLa) 10.9% [at 6.55 µM] | activity change, negative = cytotoxicity (Hek293T) -2.46% [at 6.55 µM] | activity change, negative = cytotoxicity (JEG-3) -2.67% [at 6.55 µM] | activity change, negative = cytotoxicity (OV90) -10.1% [at 6.55 µM] | activity change, negative = cytotoxicity (PA-1) -1.59% [at 6.55 µM] | activity change, negative = cytotoxicity (SKOV3) 6.49% [at 6.55 µM] | activity change, negative = cytotoxicity (Tov-21-G) 19.4% [at 6.55 µM]

CN(C)CCc1c[nH]c2ccc(CN3CCN(C)S3(=O)=O)cc12
inactive: Potency (CAOV3) | Potency (CASKI) | Potency (Es-2) | Potency (HeLa) | Potency (Hek293T) | Potency (JEG-3) | Potency (OV90) | Potency (PA-1) | Potency (SKOV3) | Potency (Tov-21-G)

COC(=O)[C@@]12C(=O)C(C)C(=O)[C@]1(C)C(C)=C[C@H]1[C@]3(C=O)CC[C@H](OC(C)=O)C(C)(C)[C@H]3CC[C@@]12C (stereo not given in full)
inactive: Potency (CAOV3) | Potency (CASKI) | Potency (Es-2) | Potency (HeLa) | Potency (Hek293T) | Potency (JEG-3) | Potency (OV90) | Potency (PA-1) | Potency (SKOV3) | Potency (Tov-21-G)

COC(=O)N1CCN(C(=O)Cc2ccc(Cl)c(Cl)c2)[C@@H](CN2CCCC2)C1
inactive: Potency (CAOV3) | Potency (CASKI) | Potency (Es-2) | Potency (HeLa) | Potency (Hek293T) | Potency (JEG-3) | Potency (OV90) | Potency (PA-1) | Potency (SKOV3) | Potency (Tov-21-G)

COc1cc(C(=O)O[C@H]2[C@@H]3C=CO[C@@H](O[C@@H]4O[C@H](CO)[C@@H](O)[C@H](O)[C@H]4O)[C@@H]3[C@@]3(CO)O[C@@H]23)ccc1O
inactive: Potency (CAOV3) | Potency (CASKI) | Potency (Es-2) | Potency (HeLa) | Potency (Hek293T) | Potency (JEG-3) | Potency (OV90) | Potency (PA-1) | Potency (SKOV3) | Potency (Tov-21-G)

COc1cc(CCNCc2ccccc2O)c(OC)cc1C#N
inactive: Potency (CAOV3) | Potency (CASKI) | Potency (Es-2) | Potency (HeLa) | Potency (Hek293T) | Potency (JEG-3) | Potency (OV90) | Potency (PA-1) | Potency (SKOV3) | Potency (Tov-21-G)

C=C[C@H]1CN2CC[C@H]1C[C@@H]2[C@@H](O)c1ccnc2ccccc12
inactive: Potency (CAOV3) | Potency (CASKI) | Potency (Es-2) | Potency (HeLa) | Potency (Hek293T) | Potency (JEG-3) | Potency (OV90) | Potency (PA-1) | Potency (SKOV3) | Potency (Tov-21-G)

CCC(C)(OC(C)=O)C(=O)O[C@H]1[C@H](OC(C)=O)C[C@@H]2[C@@](C)([C@@H]3C[C@H]4C=CO[C@H]4O3)[C@H](C)C[C@H](OC(C)=O)[C@@]2(COC(C)=O)[C@@]12CO2 (stereo not given in full)
inactive: Potency (CAOV3) | Potency (CASKI) | Potency (Es-2) | Potency (HeLa) | Potency (Hek293T) | Potency (JEG-3) | Potency (OV90) | Potency (PA-1) | Potency (SKOV3) | Potency (Tov-21-G)

CC(=O)O[C@H]1C[C@@H](OC(C)=O)C(C)(C)C2C[C@@H](O)[C@]3(C)C(CC[C@@]4(C)[C@H](C5=CC(=O)OC5O)C[C@H]5O[C@]543)[C@]21C (stereo not given in full)
inactive: Potency (CAOV3) | Potency (CASKI) | Potency (Es-2) | Potency (HeLa) | Potency (Hek293T) | Potency (JEG-3) | Potency (OV90) | Potency (PA-1) | Potency (SKOV3) | Potency (Tov-21-G)
